{"source": "paper PMC4336329", "about": "(PLoS ONE, 2015)", "note": "About 14,000 (4.5%) of roughly 310,000 compounds showed an effect of 50% or more. Effects have a minus sign here. Shown is part of a subset that was picked to be rich in strong results.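 Also: peak tail current of the secondary pulse compared with the same well before compound.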"}
{"target": "human ether-à-go-go-related gene (hERG) potassium channel (human, UniProt Q12809)", "sequence (Q12809 whole entry, looked up)": "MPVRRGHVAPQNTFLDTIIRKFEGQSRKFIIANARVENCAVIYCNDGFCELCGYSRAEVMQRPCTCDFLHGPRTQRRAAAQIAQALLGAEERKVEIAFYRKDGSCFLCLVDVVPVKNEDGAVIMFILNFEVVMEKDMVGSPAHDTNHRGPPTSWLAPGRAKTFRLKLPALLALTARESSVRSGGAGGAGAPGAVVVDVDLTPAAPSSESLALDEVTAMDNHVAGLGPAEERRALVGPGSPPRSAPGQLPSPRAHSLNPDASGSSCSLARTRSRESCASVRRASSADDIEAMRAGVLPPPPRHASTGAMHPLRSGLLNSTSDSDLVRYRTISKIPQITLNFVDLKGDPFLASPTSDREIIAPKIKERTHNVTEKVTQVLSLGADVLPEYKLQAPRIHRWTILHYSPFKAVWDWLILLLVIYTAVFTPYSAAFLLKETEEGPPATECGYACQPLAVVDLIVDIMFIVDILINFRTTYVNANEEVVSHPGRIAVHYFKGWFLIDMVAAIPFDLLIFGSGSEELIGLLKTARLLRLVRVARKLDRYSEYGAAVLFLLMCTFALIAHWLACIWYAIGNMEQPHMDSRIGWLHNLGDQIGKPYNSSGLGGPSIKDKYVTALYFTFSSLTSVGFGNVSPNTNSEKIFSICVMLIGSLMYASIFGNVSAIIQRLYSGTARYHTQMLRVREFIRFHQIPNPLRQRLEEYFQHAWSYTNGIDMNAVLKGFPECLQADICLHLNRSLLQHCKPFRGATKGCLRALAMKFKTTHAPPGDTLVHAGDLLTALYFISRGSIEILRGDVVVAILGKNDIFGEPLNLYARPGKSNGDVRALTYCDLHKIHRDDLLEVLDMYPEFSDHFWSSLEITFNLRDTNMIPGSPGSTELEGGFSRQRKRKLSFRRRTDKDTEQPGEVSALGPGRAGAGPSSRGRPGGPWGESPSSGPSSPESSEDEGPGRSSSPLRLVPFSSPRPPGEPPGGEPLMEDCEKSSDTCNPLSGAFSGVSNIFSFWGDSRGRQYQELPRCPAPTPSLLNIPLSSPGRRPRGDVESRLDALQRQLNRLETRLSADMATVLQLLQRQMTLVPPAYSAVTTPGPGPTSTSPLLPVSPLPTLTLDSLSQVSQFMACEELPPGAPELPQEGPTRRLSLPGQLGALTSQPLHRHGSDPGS", "test": "primary screen, population patch clamp on CHO cells stably expressing hERG; higher = less effect of the substance", "units": {"hERG current change (%, negative = inhibition) at 10uM": "%"}}
{"compound": "NS(=O)(=O)c1ccc(NCc2cc(Cl)ccc2OCc2ccc(F)cc2)cc1", "hERG current change (%, negative = inhibition) at 10uM": 3.36}
{"compound": "Cc1cc(C)n(-c2ccc(S(=O)(=O)N3CCOCC3)cc2[N+](=O)[O-])n1", "hERG current change (%, negative = inhibition) at 10uM": -10.9}
{"compound": "COc1cc(C(=O)NNC(=O)c2cc(S(=O)(=O)N(C)C)ccc2N2CCCC2)cc(OC)c1OC", "hERG current change (%, negative = inhibition) at 10uM": 15.1}
{"compound": "Fc1ccc(CNCCC(Cc2ccccc2)c2ccco2)cc1", "note": "(stereo not shown)", "hERG current change (%, negative = inhibition) at 10uM": -54.3}
{"compound": "C=CCNC(=O)c1cc2c(=O)n3cc(C)ccc3nc2nc1NCC1CCCO1", "note": "(stereo not shown)", "hERG current change (%, negative = inhibition) at 10uM": -73}
{"compound": "COc1ccc2c(c1)CCCN2S(=O)(=O)c1ccc(Cl)cc1", "hERG current change (%, negative = inhibition) at 10uM": 9.65}
{"compound": "CCOC(=O)C1CCCN(CCC(=O)Nc2ccc3c(c2)CCC3)C1", "note": "(stereo not shown)", "hERG current change (%, negative = inhibition) at 10uM": -50.4}
{"compound": "COc1ccc2cc(Br)ccc2c1CC(=O)N(C)C", "hERG current change (%, negative = inhibition) at 10uM": 10.7}
{"compound": "CC(CCc1ccccc1)NC(=O)CNc1cccc([N+](=O)[O-])c1", "note": "(stereo not shown)", "hERG current change (%, negative = inhibition) at 10uM": -30.1}
{"compound": "CC1CCCN(CCCNC(=O)c2nn(C)c3c2CS(=O)(=O)c2ccccc2-3)C1", "note": "(stereo not shown)", "hERG current change (%, negative = inhibition) at 10uM": -39.8}
{"compound": "Cc1nnc2n1N=C(c1ccc(F)cc1F)CS2", "hERG current change (%, negative = inhibition) at 10uM": -3.32}
{"compound": "O=C(/C=C/c1ccccc1Cl)N1CCCN(C(=O)/C=C/c2ccccc2Cl)CC1", "hERG current change (%, negative = inhibition) at 10uM": -26.1}
{"compound": "CC(NC(=O)c1ccccc1)c1nnc(SCc2nc3ccccc3c(=O)[nH]2)n1C", "note": "(stereo not shown)", "hERG current change (%, negative = inhibition) at 10uM": 14}
{"compound": "CSCC(=O)NC1CCCc2c1cnn2-c1ccc(C)c(C)c1", "note": "(stereo not shown)", "hERG current change (%, negative = inhibition) at 10uM": -28}
{"compound": "CCOc1ccc(S(=O)(=O)N2CCOCC2)cc1NC(=O)C1CCC1", "hERG current change (%, negative = inhibition) at 10uM": 16.3}
{"compound": "Cc1cc(C)c(S(=O)(=O)N2CCCCC2)c(C)c1N(C)S(=O)(=O)c1ccc(Cl)cc1", "hERG current change (%, negative = inhibition) at 10uM": 0.393}
{"compound": "NC(=O)CC(NC(=O)c1ccc(Br)cc1)c1ccc(N2CCCCCC2)c([N+](=O)[O-])c1", "note": "(stereo not shown)", "hERG current change (%, negative = inhibition) at 10uM": -7.79}
{"compound": "Cc1cc(NC(=O)C(C)SCC(=O)Nc2ccccc2N2CCCC2)no1", "note": "(stereo not shown)", "hERG current change (%, negative = inhibition) at 10uM": 15.1}
{"compound": "C=CCOc1ccccc1CNc1cccc(F)c1", "hERG current change (%, negative = inhibition) at 10uM": 14.2}
{"compound": "CN1CCC(N(C)C(=S)Nc2ccc(SC(F)F)cc2)CC1", "hERG current change (%, negative = inhibition) at 10uM": -56.6}
{"compound": "CCn1c(SCc2ccc([N+](=O)[O-])cc2)nnc1C(C)NC(=O)c1ccc(C)cc1", "note": "(stereo not shown)", "hERG current change (%, negative = inhibition) at 10uM": -33.6}
{"compound": "O=C(CCNC(=O)c1ccc([N+](=O)[O-])cc1)Nc1cccc(S(=O)(=O)N2CCCCC2)c1", "hERG current change (%, negative = inhibition) at 10uM": -55.2}
{"compound": "Cc1cc(C)c2[nH]c(=O)c(CN(Cc3ccccc3)C(=S)NCCCN(C)C)cc2c1", "hERG current change (%, negative = inhibition) at 10uM": -52.8}
{"compound": "Cc1cccc(N2CCN(C(=O)CC(NC(=O)c3ccccc3)c3ccccc3)CC2C)c1", "note": "(stereo not shown)", "hERG current change (%, negative = inhibition) at 10uM": -47.1}
{"compound": "O=C(O)/C=C/C(=O)NC1CC1", "hERG current change (%, negative = inhibition) at 10uM": 41.9}
{"compound": "Cc1ccc(C)c(S(=O)(=O)N2CCN(C(=O)c3ccc(OCc4c(C)noc4C)cc3)CC2)c1", "hERG current change (%, negative = inhibition) at 10uM": -21.9}
{"compound": "CCN(CC(=O)NCc1cccs1)C(=O)CCC(=O)c1ccc(F)cc1", "hERG current change (%, negative = inhibition) at 10uM": -49.7}
{"compound": "CCCCN(C)C(=O)c1nc2ccccn2c1CN1CCN(c2ncccn2)CC1", "hERG current change (%, negative = inhibition) at 10uM": -10.2}
{"compound": "Cl.c1ccc(CN2CCOCC2)cc1", "hERG current change (%, negative = inhibition) at 10uM": 22}
{"compound": "Cc1cc(C)c2c(n1)nn1c(N3CCN(c4ccccc4C)CC3)cc(C)nc21", "hERG current change (%, negative = inhibition) at 10uM": 7.78}
{"compound": "CCC(C)c1ccccc1OCCCN(C)Cc1ccccc1", "note": "(stereo not shown)", "hERG current change (%, negative = inhibition) at 10uM": -27}
